{"source": "PubChem BioAssay (EPA / NIEHS)", "note": "The source made the active and inactive calls. The calls were made as follows: active = hit-call score of the fitted dose curve at least 0.9, where 1 is the maximum; inactive = score below 0.9.", "data": [{"read-out": "Cytochrome P450 2C19 (Homo sapiens) (UniProt P33261)", "test": "LTEA_HepaRG_CYP2C19: Life Technologies and Expression Analysis (LTEA) Assay for CYP2C19 using HepaRG (AID 2283482)", "settings": "mRNA level, 48 h; actives raise or lower the signal", "procedure": "LTEA_HepaRG is a cell based, multiplexed-readout assay that uses HepaRG, a human liver cell line, with measurements taken at 48 hours after chemical dosing on a 96-well plate.LTEA_HepaRG_CYP2C19 is one of 102 assay component(s) measured in the LTEA HepaRG cell culture assay. It is a marker of NR mediated metabolism.Data from the assay component LTEA_HepaRG_CYP2C19 was analyzed into 1 endpoint. This assay endpoint, LTEA_HepaRG_CYP2C19, was analyzed with bidirectional fitting relative to DMSO as the negative control and baseline of activity. Using a type of inducible reporter, measures of mRNA induction for gain or loss-of-signal activity can be used to understand regulation of transcription factor activity. To generalize the intended target to other relatable targets, this assay endpoint is annotated to the cyp intended target family, where the subfamily is xenobiotic metabolism.\nA total of 1060 chemcials from the ToxCast library were tested in eight-point concentration-response experiments. Cell culture and cytotoxicity assays were conducted at Thermo Fisher Scientific's Custom Services facility (Madison, WI). A single lot of human HepaRG cells (Thermo Fisher Scientific, Frederick, MD) was used for the cell culture experiments. 96-well format collagen type I coated plates of human HepaRG cells were prepared using established methods. Briefly, cryopreserved HepaRG cells were thawed, plated at a density of approximately 100,000 cells/well in HepaRG Thaw, Plate, and General Purpose media (HPRG770, Thermo Fisher Scientific), and incubated for 48 hours. 0.5% DMSO was selected as vehicle control to balance the requisite need of DMSO in HepaRG cultures to maintain differentiation (for example, baseline metabolism, proportions of hepatocytes vs. cholangiocytes), while enabling further hepatic receptor pathway activation (for example, PXR and CAR) in response to chemical exposure. 48 hours after plating, the culture medium was replaced with HepaRG Serum-Free Incudtion Media. Cells were exposed to each test chemical in duplicate and maintained in CO2 incubators for another 48 hours. Chemical plates were thawed to room temperature and 200x concentrations of treatment groups were prepared. 8-point conentration-reponse curves were made with the highest exposure at 100 uM, followed by half-log dilutions, all in 0.5% DMSO. Each test plate contained variouse controls, induction positive controls (1mM phenobarbital), cytotoxicity positive controls ([…] aflatoxin B1), vehicle controls (0.5% DMSO), and total lysis controls (0.5% DMSO). Cell morphology images were taken using an Essen IncuCyte FLR automated microscope, with six 96-well plates imaged in about 24 minutes. Images were captured and exported and JPEG files. Spent culture media was transfered to black-well plates for the LDH assay, and remaining media was sorted at -80 C for later use. Cells were treated with RLT buffer and frozen until shipped for gene expression analysis. Total RNA was isolated from the cell suspension in 75 uL of Buffer RLT (Qiagen, Germantown, MD 20874) by Quintiles/Expression Analysis (Durham, NC) using a custom isolation procedure. Total RNA from each plate well was transferred to a preamplification plate. Fluidigm's 96.96 Dynamic ArrayTM (Fluidigm, Amsterdam, the Netherlands) technology was used for gene expression analyses by quantitative reverse transcription polymerase chain reaction (qRT-PCR, performed by Quintiles/Expression Analysis, Durham, NC)89. Standard TaqManTM Assays (Applied Biosystems/ThermoFisher Scientific, Foster City, CA) were used to assess the expression of 93 genes selected based on their selectivity and sensitivity to important hepatic receptors known to be modulated by environmental chemicals; importance in human hepatocyte functionality; and hepatotoxicity. […]", "values": [{"smiles": "CN(C)C=O", "outcome": "inactive"}, {"smiles": "COCC(C)O", "note": "(stereo not given)", "outcome": "inactive"}, {"smiles": "CC(C)CCCCCCOC(=O)CCCCC(=O)OCCCCCCC(C)C", "outcome": "inactive"}, {"smiles": "O=[N+]([O-])c1ccc(O)cc1", "outcome": "inactive"}, {"smiles": "CCCCCCCCC(=O)O", "outcome": "inactive"}, {"smiles": "CC(C)(C)CC(C)(C)c1ccc(O)c(-n2nc3ccccc3n2)c1", "AC50": "12.7 µM (active)"}, {"smiles": "CCCCOCCO", "outcome": "inactive"}, {"smiles": "CCc1nn(C2CCCCC2)c2cc(C3(C#N)CCC(C(=O)O)CC3)ccc12", "note": "(stereo not given)", "AC50": "63.3 µM (active)"}, {"smiles": "OC1CCCCC1", "outcome": "inactive"}, {"smiles": "CCCCCCCCCCCCc1ccccc1S(=O)(=O)O", "AC50": "87.3 µM (active)"}, {"smiles": "COC(=O)CCCCC(=O)OC", "outcome": "inactive"}, {"smiles": "CC(=O)CC(C)(C)O", "outcome": "inactive"}, {"smiles": "CCCCC(CC)COC(=O)CCCCC(=O)OCC(CC)CCCC", "note": "(stereo not given)", "outcome": "inactive"}, {"smiles": "O=C(OCCOCCOC(=O)c1ccccc1)c1ccccc1", "outcome": "inactive"}, {"smiles": "CCOC(=O)CC(O)(CC(=O)OCC)C(=O)OCC", "outcome": "inactive"}, {"smiles": "c1ccc2c(c1)Cc1ccccc1-2", "outcome": "inactive"}, {"smiles": "CC(C)(C)c1cccc(C(C)(C)C)c1O", "outcome": "inactive"}, {"smiles": "CCCCC(CC)COC(=O)CCCCC(=O)OCc1ccccc1", "note": "(stereo not given)", "outcome": "inactive"}, {"smiles": "CCCCCCCC(=O)O", "outcome": "inactive"}, {"smiles": "CCC(=C(c1ccc(O)cc1)c1ccc(OCCN(C)C)cc1)c1ccccc1", "AC50": "91.4 µM (active)"}, {"smiles": "NC(=O)N(O)[C@@H]1C=C[C@H](Oc2cccc(Oc3ccc(F)cc3)c2)C1", "AC50": "76.7 µM (active)"}, {"smiles": "Cc1cc(C)c(O)c(C)c1", "AC50": "9.18 µM (active)"}, {"smiles": "CCC(C)(C)C1CCC(O)CC1", "note": "(stereo not given)", "outcome": "inactive"}, {"smiles": "O=C(O)c1ccccc1C(c1ccc(O)cc1)c1ccc(O)cc1", "outcome": "inactive"}, {"smiles": "CC[C@H](C)[C@@H](C(=O)O)n1sc2ccccc2c1=O", "outcome": "inactive"}, {"smiles": "COc1ccc([N+](=O)[O-])cc1N", "outcome": "inactive"}, {"smiles": "c1ccc2cc3c(ccc4ccccc43)cc2c1", "AC50": "15.2 µM (active)"}, {"smiles": "CN1CCN(c2ccccc2/C=C2\\SCCN(c3ccc(Cl)c(Cl)c3)C2=O)CC1", "outcome": "inactive"}, {"smiles": "CC#C[C@]1(O)CC[C@H]2[C@@H]3CCC4=CC(=O)CCC4=C3[C@@H](c3ccc(N(C)C)cc3)C[C@@]21C", "AC50": "33 µM (active)"}, {"smiles": "Oc1cccc(O)c1", "outcome": "inactive"}, {"smiles": "CC1=C(/C=C/C(C)=C/C=C/C(C)=C/C(=O)O)C(C)(C)CCC1", "AC50": "27 µM (active)"}, {"smiles": "CCCCCCC(=O)O", "outcome": "inactive"}, {"smiles": "CCCCCCCCCCCCN1CCCC1=O", "outcome": "inactive"}, {"smiles": "CC(O)CO", "note": "(stereo not given)", "outcome": "inactive"}, {"smiles": "C=C(C)C(=O)OCCC(F)(F)C(F)(F)C(F)(F)C(F)(F)C(F)(F)C(F)(F)F", "outcome": "inactive"}, {"smiles": "c1ccc2c(c1)ccc1ccccc12", "AC50": "15.4 µM (active)"}, {"smiles": "CC(C)(C)c1ccc(O)c(C(C)(C)C)c1", "outcome": "inactive"}, {"smiles": "CC(C)(C)c1cc(C(C)(C)C)c(O)c(C(C)(C)C)c1", "outcome": "inactive"}, {"smiles": "CCCCCCCCOC(=O)CCCCCCCCC(=O)OCCCCCCCC", "outcome": "inactive"}, {"smiles": "ClC1=C(Cl)C(Cl)(Cl)C(Cl)=C1Cl", "outcome": "inactive"}]}]}
